Experimental data from the supplement of paper PMC7156485.
± gives the standard deviation of the averaged measurements.

What follows are compounds tested on TDF (assay: cell number relative to DMSO (% of DMSO); higher = more cells (less growth inhibition / toxicity)). Conditions: concentration: 10 µM; 24 h.
Outline: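 HCC1569 and TDF cells were seeded at 800 per well in 384-well plates in RPMI with 10% FBS and treated with compounds at 10 µM for 24 h at 37 °C, in triplicate. After fixation in 3.7% formaldehyde, cells were stained with a rabbit anti-H1.0 antibody, an AlexaFluor 647 secondary and DAPI, and six fields per well were imaged at ×10. H1.0 nuclear intensity or cell number is given as percent of the plate control, using the median of replicates, with HCC1569 values smoothed for positional effects.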
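Note: TDF denotes transformed human dermal fibroblasts of mesenchymal origin.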

Q: c1cc(OCCN2CCCCC2)cc(-c2n[nH]c3ccc(-c4ncn[nH]4)cc23)c1 was tested. Which cell number did it give?
A: 107

Q: For Cc1ccccc1C(=O)c1ccc(Nc2ccc(Br)cc2N)cc1Cl, which cell number is on record?
A: 107

Q: For Nc1cccc(-c2cc3c(Oc4cccc(O)c4)ncnc3[nH]2)c1 [GSK3b Inhibitor XII, TWS119], which cell number is on record?
A: 55

Q: How did the cell number turn out when CCCNC(=O)NS(=O)(=O)c1ccc(Cl)cc1 [Chlorpropamide] was run?
A: 96.2

Q: CCCCCC=CCC=CCC=CCC=CCCCC(=O)OC(CO)COC(=O)CCCCCCCCCCCCCCCCC (stereo not given) [1-Stearoyl-2-arachidonoyl-glycerol] was tested. Which cell number did it give?
A: 104

Q: For CCCCCC=CCC1OC1C=CC(O)CC=CCCCC(=O)O (stereo not given) [Hepoxilin A3], which cell number is on record?
A: 102

Q: For CS(=O)(=O)c1ccc(C(O)C(COC(=O)CN)NC(=O)C(Cl)Cl)cc1 (stereo not given) [Thiamphenicol glycinate], which cell number is on record?
A: 96.1

Q: Which cell number does the source give for O=C1Nc2ccc(Cl)cc2C1=Cc1cc(Cl)c(O)c(Cl)c1 [PKR Inhibitor, Negative Control] here?
A: 98.8

Q: For CCN(CC)C(C)C(=O)N1c2ccccc2Sc2ccccc21.Cl (stereo not drawn) [10-(alpha-Diethylaminopropionyl)-phenothiazine hydrochloride], which cell number is on record?
A: 99

Q: With NC(CS(=O)O)C(=O)O [L-Cysteinesulfinic Acid] as the compound, how does the cell number read?
A: 113

Q: With CCCn1c(=O)[nH]c(=O)c2[nH]cnc21 [3-n-Propylxanthine] as the compound, how does the cell number read?
A: 105

Q: With CN1CCC(=C2c3ccccc3CC(=O)c3sccc32)CC1.O=C(O)C=CC(=O)O [Ketotifen fumarate] as the compound, how does the cell number read?
A: 99.6

Q: For COC(=O)N=NC=C1C=[N+]([O-])c2ccccc2N1O [Carbadox], which cell number is on record?
A: 101

Q: Which cell number does the source give for CCC(=O)c1ccc2c(c1)N(CCCN(C)C)c1ccccc1S2.Cl [Propionylpromazine hydrochloride] here?
A: 97.1

Q: Which cell number does the source give for Nc1ccccc1NC(=O)CCCCCCC(=O)Nc1ccccc1 [N~1~-(2-aminophenyl)-N~8~-phenyloctanediamide] here?
A: 89.4

Q: With CCCCCC=CCC=CC=CC=CC(O)C(O)CCCC(=O)O (stereo not given) as the compound, how does the cell number read?
A: 100

Q: O=C(NO)c1cccc(C(=O)NCCc2ccccc2)c1 [N1-hydroxy-N3-phenethylisophthalamide] was tested. Which cell number did it give?
A: 88

Q: CC1(C)SC2C(NC(=O)COc3ccccc3)C(=O)N2C1C(=O)[O-] (stereo not given) [Pencillin V] was tested. Which cell number did it give?
A: 101

Q: Which cell number does the source give for COc1ccc2c(c1)CC[C@@H]1[C@@H]2CC[C@]2(C)[C@@H](NCCCCCCN3C(=O)C=CC3=O)CC[C@@H]12.O here?
A: 109

Q: Which cell number does the source give for CC(C)c1cccc(C(C)C)c1N1C(=O)c2ccc(O)cc2C1=O here?
A: 59.5

Q: With NS(=O)(=O)Cc1noc2ccccc12 [Zonisamide] as the compound, how does the cell number read?
A: 94.5

Q: How did the cell number turn out when CN(C)CCC(CSc1ccccc1)Nc1ccc(S(=O)(=O)NC(=O)c2ccc(N3CCN(Cc4ccccc4-c4ccc(Cl)cc4)CC3)cc2)cc1[N+](=O)[O-] (stereo not given) was run?
A: 106

Q: Which cell number does the source give for O=C(Nc1cccc(C(F)(F)F)c1)Nc1cc(S(=O)(=O)NC2CC2)ccc1-c1ccsc1 here?
A: 89.5

Q: Nc1ncnc2c1nc(Sc1ccc(Cl)cc1)n2C1OC2COP(=O)([O-])OC2C1O.[Na+] (stereo not given) [8-(4-Chlorophenylthio)-cAMP sodium] was tested. Which cell number did it give?
A: 106

Q: With CCCCCC=CCC=CC=CC=CC(SCC(N)C(=O)O)C(O)CCCC(=O)O (stereo not given) [Leukotriene E4] as the compound, how does the cell number read?
A: 101

Q: CC[C@@]1(O)C(=O)OCc2c1cc1n(c2=O)Cc2cc3c(CN(C)C)c(O)ccc3nc2-1 was tested. Which cell number did it give?
A: 26.3

Q: Which cell number does the source give for N[C@@H](Cc1cc(I)c(Oc2cc(I)c(O)c(I)c2)c(I)c1)C(=O)O [L-thyroxine] here?
A: 89.5

Q: For CCCCCCCCCCCCCCCCOCC(COP(=O)([O-])OCC[N+](C)(C)C)OC(=O)NC (stereo not given), which cell number is on record?
A: 95.7

Q: Which cell number does the source give for OC(CS)C(O)CS (stereo not given) here?
A: 104

Q: COc1cc2ncnc(Nc3ccc(O)c(Br)c3)c2cc1OC [JAK3 Inhibitor II] was tested. Which cell number did it give?
A: 115

Q: With CC12CCC3c4ccc(O)cc4CCC3C1CCC2O (stereo not given) [Estradiol] as the compound, how does the cell number read?
A: 93.8

Q: Which cell number does the source give for CCC1=C(C)CN(C(=O)NCCc2ccc(S(=O)(=O)NC(=O)NC3CCC(C)CC3)cc2)C1=O (stereo not given) [Glimepiride] here?
A: 111

Q: For Cl.O=c1n(CCCN2CCN(c3cccc(Cl)c3)CC2)nc2ccccn12 [Trazodone hydrochloride], which cell number is on record?
A: 116

Q: How did the cell number turn out when CC(=O)OC1CC2(C)C(CC(O)C3C4(C)CCC(O)C(C)C4CCC32C)C1=C(CCC=C(C)C)C(=O)[O-].[Na+] (stereo not given) [Fusidic acid sodium] was run?
A: 113

Q: Cc1cc(C2CCCCC2)n(O)c(=O)c1.NCCO [Ciclopirox ethanolamine] was tested. Which cell number did it give?
A: 58.8

Q: With COc1ccc(-c2cc(C(O)C3CCCCN3)c3ccccc3n2)cc1.Cl.Cl (stereo not given) as the compound, how does the cell number read?
A: 24.8

Q: With Cc1scc2c1N(C(=O)CN1CCN(C)CC1)c1ccccc1NC2=O.Cl.Cl [Telenzepine.2HCl] as the compound, how does the cell number read?
A: 99.1

Q: How did the cell number turn out when CN=C(NC#N)NCCSCc1nc[nH]c1C [Cimetidine] was run?
A: 100 ± 12

Q: How did the cell number turn out when O=Nc1ccc2oc(=O)ccc2c1 [6-Nitroso-1,2-benzopyrone] was run?
A: 103

Q: With Nc1ccc(S(=O)(=O)Nc2ccnn2-c2ccccc2)cc1 [Sulfaphenazole] as the compound, how does the cell number read?
A: 113
